Screening results: PubChem BioAssay, National Center for Advancing Translational Sciences (NCATS)
TDP1 cell CPT – growth inhibition of DT40 Tdp1-/-;hTDP1 cells with camptothecin (screen for TDP1 inhibitors); chicken DT40 Tdp1-/-;hTDP1 cells + 20 nM CPT, ATP luminescence, 48 h; Potency, µM (titrated, usually from 46.2 µM), inactives show at the highest dose activity change, negative = growth inhibition, usual class: inhibitors; 420,000 tested, 12% active; note: potency is the fitted concentration of half-maximal effect; nearly all actives have a fitted effect of over 55% in size
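Chicken DT40 Tdp1-/- cells complemented with human TDP1, 400 cells/well, exposed to compounds plus 20 nM camptothecin for at least 48 h at 37 C; viability read as ATP content by CellTiter-Glo luminescence.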
HT1080-NT tox – kills 2HG-producing HT-1080-NT fibrosarcoma cells | HT-1080-NT fibrosarcoma viability, CellTiter-Glo ATP luminescence, 48 h | Potency, µM (highest dose often 46.1 µM), for inactives: at the highest dose activity, negative = less viability, most hits filed as cytotoxic | 360,000 tested, 1.6% active;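 note: NT is the 2HG producing partner of a matched IDH1 knockdown line; potency is the fitted concentration of half-maximal effect; 0% = DMSO-treated cells and -100% = media-only wells without cells; nearly all actives have a fitted effect of over 55% in size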
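Luminescent CellTiter-Glo readout after 48 hours of compound exposure at 37 degrees C defined viability of HT-1080-NT cells. Activity was normalized to DMSO wells and cell-free media wells; concentration-response curves were fitted and assigned curve classes.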
HT1080 IDH1KD tx – toxicity to HT-1080 IDH1 knockdown cells (counter line); HT-1080 IDH1 knockdown viability, ATP luminescence, 48 h; Potency, µM (highest dose often 46.1 µM), for the others: top-dose activity, negative = toxicity, actives largely listed as cytotoxic; 360,000 tested, 2% active; AID 686971;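 note: potency is the fitted concentration of half-maximal effect; 0% = DMSO wells and -100% = cell-free medium wells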
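Using the IDH1-knockdown HT-1080 line run in the same batch and compound series as the NT line, viability after 48 h at 37 °C was determined by CellTiter-Glo luminescence and expressed as % activity.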
DT40 TDP1 no CPT – qHTS for Inhibitors of human tyrosyl-DNA phosphodiesterase 1 (TDP1): qHTS in cells in absence of CPT | DT40 Tdp1-/- hTDP1 cells, no CPT, ATP luminescence, 48 h | Potency, µM (titrated, usually from 46.2 µM), inactives show top-dose activity change, negative = growth inhibition, most hits filed as inhibitors | 420,000 tested, 15% active | AID 686978, 2013; note: potency is the fitted concentration of half-maximal effect; nearly all actives have a fitted effect of over 55% in size
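Stably hTDP1-transfected Tdp1-null chicken DT40 cells were treated with library compounds minus camptothecin and grown for at least 48 hr at 37 °C, after which cellular ATP was quantified by luminescence.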
IL1B secr inh – inhibitors of inflammasome signaling (IL-1 beta secretion). THP-1 LPS/ATP IL-1B secretion, AlphaLISA, 16 h; active compounds read low. activity change, % at 57.5 µM. 360,000 tested, 4.7% active; in the data active = activity change below about -50%; inconclusive = mostly about -30% to -49%
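Secreted IL-1B measured by AlphaLISA bead assay after 16 h compound exposure of THP-1 cells; compounds (final up to 57.5 uM) added 1 h before LPS (250 ng/mL) and ATP (1.25 mM) stimulation; lower signal means less secretion.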
Starred values were filed as active, the others as inactive; u = inconclusive; x = not tested or not shown; [ ] = remark or other dose. Most compounds without a hit are left out; they make up all but 19% or so of the library. Unless noted, calls come from the whole dose curve; as a rule, active = well fitted curve in the direction sought with a large enough effect; inconclusive = small, poorly fitted or top-dose-only effect, or another doubt; inactive = no such curve, though single readings can be large; an effect the other way counts as inactive or inconclusive. Unless noted, % is set by controls: 0 for no effect and ±100 for the full control effect.

SMILES	TDP1 cell CPT	HT1080-NT tox	HT1080 IDH1KD tx	DT40 TDP1 no CPT	IL1B secr inh
Cc1cc(C(=O)COC(=O)c2cc(O)c3ccccc3c2O)c(C)n1CC1CCCO1 (configuration not stated)	16.4µM*	-14.5%	-14.2%	u	30.4
COc1ccc2cc(-c3[nH]ncc3CN3CCCN(c4ccccc4)CC3)ccc2c1	23.1µM*	u	u	u	u
COc1ccc(/C=N/NC(=O)c2cccnc2)cc1COc1ccc([N+](=O)[O-])c(C)c1	3.66µM*	2.59µM*	2.06µM*	4.11µM*	x
CCCc1cc(=O)oc2cc(C)cc(OCC(=O)NCCCN3CCOCC3)c12	-2.8%	-0.2%	-2.6%	-3.9%	-7.3
COc1ccc(N2CCN(Cc3cc(=O)oc4ccc(Cl)cc34)CC2)cc1	u	-2.9%	-3.2%	-11.5%	0.0
CCCN(Cc1cc2ccccc2[nH]c1=O)C(=O)c1cccc([N+](=O)[O-])c1	-17.4%	5.4%	13.5%	u	19.1
CCOC(=O)c1c(NC(=O)CSc2nc3ccccc3s2)sc(C(C)=O)c1C	7.31µM*	u	-3.2%	16.4µM*	10.8
Cc1ccc(NC(=O)c2cccc(NC(=O)N3CCSc4ncccc43)c2)cc1F	-18.6%	x	x	-24.8%	x
Cc1ccc(NCc2ccc(O)c3ncccc23)cc1	u	1.3%	-25.1%	u	-3.1
O=C1NC2(CCCCC2)NN1c1ccccc1	0.5%	u	5.17µM*	u	16.7
O=C(Nc1ccc(N2CCN(C(=O)c3ccccc3)CC2)cc1)c1cccs1	18.4µM*	-4.7%	-8.5%	20.6µM*	-58.6*
O=C(NCc1csc(-c2ccccc2)n1)c1ccco1	-17.5%	1.6%	-1.1%	-21.1%	-10.5
Cc1ccc(C(=O)N2CCCC(c3nc4c(nnn4Cc4ccccc4)c(=O)[nH]3)C2)cc1 (configuration not stated)	u	5.5%	7.9%	-19.6%	8.5
COc1cc(NC(=O)c2cc(OC)c(OC)c(OC)c2)c(OC)cc1NC(=O)CN1CCCCC1	u	-8.4%	-4.2%	u	-3.5
NC(=O)c1ncn([C@@H]2O[C@H](CNCc3c(OCc4ccccc4F)ccc4ccccc34)[C@@H](O)[C@H]2O)n1	5.8%	5.7%	7.3%	-9.1%	-18.7
COc1ccc(CN(C2CCCCC2C)S(=O)(=O)c2ccc(S(=O)(=O)N(C)C)cc2)cc1OC (configuration not stated)	16.4µM*	-3.7%	-12.3%	20.6µM*	48.9
CC(=O)c1cccc(NC(=O)CSc2nnc(-c3ccncc3)o2)c1	4.1%	-0.6%	-5.1%	-14.8%	12.7
COc1ccc2cc(S(=O)(=O)N3CCCCC3)ccc2c1S(=O)(=O)N1CCCCC1	20.6µM*	-1.3%	-0.6%	u	-14.4
CN1C(=O)C(C)(C)c2cc(S(=O)(=O)N3CCCC(C(=O)Nc4ccc(Cl)cc4)C3)ccc21 (configuration not stated)	u	-20.1%	-6.5%	18.4µM*	-12.1
COc1cc(C(=O)NCCC(=O)NC2CCCc3ccccc32)cc(OC)c1OC (configuration not stated)	3.3%	4.0%	-6.8%	-12.1%	25.8
COc1ccccc1CNC(=O)Cc1csc(NC(=O)Nc2ccccc2OC)n1	16.4µM*	6.6%	2.4%	23.1µM*	1.6
CC1(C)CC(=O)C2=C(C1)N(c1ccccc1)C(N)=C(C#N)C2c1ccccc1 (configuration not stated)	-12.6%	4.6%	1.7%	-28.8%	-50.0*
CCOc1ccc2nc(N(CCN(CC)CC)C(=O)c3ccc([N+](=O)[O-])cc3)sc2c1	5.1%	-9.0%	-6.3%	-6.0%	-15.3
COc1cccc(CNC[C@H]2O[C@@H](n3ccc(N)nc3=O)[C@H](O)[C@@H]2O)c1OCc1ccc(F)cc1Cl	-7.1%	4.4%	-3.8%	-12.1%	0.0
O=C(CN1CCCc2ccccc21)Nc1cc(S(=O)(=O)N2CCCC2)ccc1Cl	18.4µM*	-0.7%	1.9%	u	-3.8
SMILES	TDP1 cell CPT	HT1080-NT tox	HT1080 IDH1KD tx	DT40 TDP1 no CPT	IL1B secr inh
Cc1cccc(-c2nc(S(=O)(=O)c3ccccc3)c(N3CCOCC3)o2)c1	-8.1%	-3.4%	-7.2%	-23.8%	34.9
O=C1C(CO)C(CO)C(CO)C1CO (configuration not stated)	0.3%	-3.7%	4.4%	-1.4%	-5.7
Cc1ccc(N=C2SC(C(=O)Nc3ccc(OC(F)(F)F)cc3)C(N)=C2C(=O)Nc2c(C)cc(C)cc2C)cc1 (configuration not stated)	u	14.6µM*	18.4µM*	u	-104.2*
CC(=O)c1cccc(NC(c2ccc(F)cc2)c2nnc(-c3ccccc3)o2)c1 (configuration not stated)	u	x	x	18.4µM*	x
CC1CN(C(=O)CSc2nnc(CNC(=O)c3ccc(S(=O)(=O)N(C)C)cc3)o2)CC(C)O1 (configuration not stated)	-6.2%	-2.7%	-2.2%	-7.8%	5.5
COc1ccccc1C1CN(Cc2c(C)nc3sccn23)Cc2ccccc2O1 (configuration not stated)	6.7%[9.04 µM]	x	x	-19.6%	x
CCC(C)NC(=O)c1cc2c(=O)n3cccc(C)c3nc2s1 (configuration not stated)	0.1%	-0.4%	5.9%	-15.9%	26.2
CCCCNC(=O)C1CCCN(S(=O)(=O)c2c(C)noc2/C=C/c2cccs2)C1 (configuration not stated)	u	-7.4%	8.8%	13µM*	u
O=C(NCCc1csc(-c2ccc(Cl)cc2)n1)c1cccs1	u	x	x	16.4µM*	x
COC(=O)c1cc(CSC(=N)N)ccc1OCCC(C)C	u	u	u	23.1µM*	-85.2*
CCn1c(-c2ccccc2F)nc2cc(NC(C)=O)cc(C(=O)NCC3CCOCC3)c21	1.9%	x	x	-1.1%	x
c1ccc(CSc2nnc3ccc(-c4ccco4)nn23)nc1	-2.9%	16.1%	13.1%	30.7%	u
CN(C)CCCNc1cn[nH]c(=O)c1Cl	-3.2%	12.4%	7.3%	-13.3%	-2.4
CC(C)(C)C1CCc2c(sc(NC(=O)c3ccco3)c2C(N)=O)C1 (configuration not stated)	u	-1.0%	-13.0%	u	-22.2
CCc1cccc(CC)c1NC(=O)CCS(=O)(=O)c1ccc2c(c1)CCN2C(C)=O	-22.8%	x	x	-18.1%	x
